In PubChem BioAssay (NCI):
Compounds without any hit were thinned out: in the full panel of roughly 83,000, 20% have a hit.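 Interpretation: 100, growth as untreated; towards 0, rising growth inhibition; 0, no net growth; 0 to -100, cell death. Compounds scoring below 10 were considered active.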 Active and inactive are the calls of the source.

What was measured:
Experiment in all cases: NCI-60 one-dose screen, 48 h (100 = growth as untreated, 0 = no growth, -100 = all killed)
Details in all cases: 10 µM unless noted
[1] = tested on: SK-MEL-2 melanoma
[2] = tested on: EKVX NSCLC
[3] = tested on: SN12C renal
[4] = tested on: UO-31 renal
[5] = tested on: TK-10 renal
[6] = tested on: ACHN renal
[7] = tested on: CAKI-1 renal
[8] = tested on: A498 renal
[9] = tested on: CCRF-CEM leukemia
[10] = tested on: MOLT-4 leukemia

Measured: growth

COc1cccc(/C=C2\COc3ccc(O)cc3C2=O)c1
inactive: [1] 104% | [2] 98.4% | [3] 30.1% | [4] 69.1% | [5] 101% | [6] 84.7% | [7] 80.4% | [8] 104% | [10] 40.2%
active: [9] -0.603%

COc1ccc(C2=CN3CC=CCC3CC2=O)cc1 (stereo not given)
inactive: [1] 92.1% | [2] 104% | [3] 97% | [4] 95.6% | [5] 103% | [6] 115% | [7] 99.7% | [8] 93.7% | [9] 108% | [10] 95%

Cc1ccc(C)c(-n2c(-c3ccc(Br)cc3)csc2=NC(=O)c2ccccc2F)c1
inactive: [1] 101% | [2] 76.1% | [3] 85.8% | [4] 108% | [5] 116% | [6] 52.9% | [7] 76.1% | [8] 80.7% | [9] 43.4% | [10] 30.5%

O=C(/C=C/c1ccccc1)Nc1ncc(Cc2ccccc2)s1
inactive: [1] 26.1% | [2] 23.2% | [3] 32.4% | [4] 30.4% | [5] 35% | [6] 26.5% | [7] 27.8% | [8] 12.6% | [9] 20.3% | [10] 22.6%

COc1cc2cc(NCc3ccc(OC(F)F)cc3)nc(C)c2cc1OC
inactive: [1] 79.8% | [2] 75.6% | [3] 62.6% | [4] 38.6% | [5] 54.1% | [6] 69.5% | [7] 51.5% | [8] 30.5% | [9] 68.9% | [10] 63.3%

COc1cc(C2Cc3ncccc3-c3[nH]c(=O)c4cccnc4c32)cc(OC)c1OC (stereo not given)
inactive: [1] 19.4% | [2] 44.2% | [3] 39.8% | [4] 38.6% | [5] 52.6% | [6] 46.4% | [7] 31.8% | [9] 22.1% | [10] 23.8%
active: [8] -1.31%

CCOC(=O)C1CCN(c2ccc(N3C[C@@H](CNCc4ccc(C(=N)N)cc4)OC3=O)cc2)CC1
inactive: [1] 112% | [2] 99.4% | [3] 97.6% | [4] 77.8% | [5] 97.5% | [6] 102% | [7] 89.4% | [8] 108% | [9] 98.5% | [10] 101%

CCOc1ccc(/C=N\N=C\c2ccc(OCC)cc2)cc1
active: [6] 9.41%
inactive: [1] 39.3% | [2] 103% | [3] 80.4% | [4] 79% | [5] 86.8% | [7] 46.3% | [8] 108% | [9] 118% | [10] 81%

CCCC(O)Cn1ncc(C(=O)OCC)c1NC(=O)NCc1cccc(F)c1 (stereo not given)
inactive: [1] 90.7% | [2] 97.8% | [3] 99.8% | [4] 79.3% | [5] 87.5% | [6] 96.6% | [7] 84.6% | [8] 108% | [9] 90.1% | [10] 70.6%

CC[C@]12C=CCN3CC[C@@]4(c5ccc(OC)cc5N(C)[C@H]4[C@@](O)(C(=O)OC)[C@@H]1OC(=O)CCCN1CCOCC1)[C@@H]32
inactive: [1] 109% | [2] 111% | [3] 105% | [4] 94.1% | [5] 99.8% | [6] 110% | [7] 94.2% | [8] 113% | [9] 107% | [10] 102%

Cc1nc2sc(C(=O)Nc3ccc(Cl)cc3)c(N)c2cc1C(O)c1ccccc1 (stereo not given)
inactive: [1] 56.6% | [2] 44.2% | [3] 40.6% | [4] 47.9% | [5] 60.3% | [6] 33.4% | [7] 47.5% | [8] 13.5% | [9] 13.4% | [10] 17.8%

N#Cc1nc(-c2ccc(F)cc2)oc1S(=O)(=O)N1CCN(c2ccc(F)cc2)CC1
active: [9] 4.6% | [10] 1.8%
inactive: [1] 90.9% | [2] 113% | [3] 85% | [4] 81.2% | [5] 86% | [6] 77.5% | [7] 100% | [8] 113%

CC12CCC(/C(=C/NNc3ccc([N+](=O)[O-])cc3[N+](=O)[O-])C1=O)C2(C)C (stereo not given)
inactive: [1] 38.4% | [2] 90.8% | [3] 73.1% | [4] 55.2% | [5] 96.8% | [6] 34.3% | [7] 46.8% | [8] 88.5% | [9] 47.4% | [10] 41.3%

O=C1/C(=C/c2cccc([N+](=O)[O-])c2)COc2ccc(O)cc21
inactive: [1] 91.3% | [2] 95.8% | [3] 13.1% | [4] 22.4% | [5] 87% | [7] 52.8% | [8] 102% | [10] 18.2%
active: [6] 6.88% | [9] 0.606%

CCN(CC)c1ccc(/C=N\NC(=O)c2cccc(Nc3ccnc(C(F)(F)F)c3)c2)c(O)c1
active: [4] 7.3%
inactive: [1] 87.5% | [2] 26.6% | [3] 18.2% | [5] 42.8% | [6] 12.1% | [7] 55.6% | [8] 53% | [9] 15.7% | [10] 77.5%

Cn1cc(/C=C2/C(=O)Nc3ccccc32)c2ccccc21
inactive: [1] 101% | [2] 78.2% | [3] 85.7% | [4] 57.9% | [5] 119% | [6] 83.3% | [7] 64.8% | [8] 118% | [9] 90% | [10] 82.4%

O=C1CCCc2nc3sc4c(=O)n(-c5ccccc5Cl)nnc4c3cc21
inactive: [1] 95.2% | [2] 91.7% | [3] 90.4% | [4] 92.4% | [5] 95% | [6] 107% | [7] 97.6% | [8] 95.5% | [9] 85.1% | [10] 98.2%

Cc1ccccc1OCC(O)COc1ccccc1C
inactive: [1] 102% | [2] 101% | [3] 83.9% | [4] 78.9% | [5] 120% | [6] 84.4% | [7] 80% | [8] 102% | [9] 85.2% | [10] 131%

COc1ccc2c(O)c(/C=C3\N=Nc4ccccc43)oc2c1C[C@H]1CCNC[C@H]1F
inactive: [1] 83.1% | [2] 40% | [3] 45.2% | [4] 45.3% | [5] 65.4% | [6] 42.8% | [7] 31% | [8] 39.9% | [9] 47.9% | [10] 24.2%

COc1ccc(C2C(C#N)=C(N)Oc3c2sc2c(Br)cccc32)cc1 (stereo not given)
inactive: [1] 10.9% | [2] 46.2% | [3] 37.3% | [4] 35.9% | [5] 50.2% | [6] 54% | [7] 35.9% | [8] 27% | [9] 12.5% | [10] 12.1%

Cn1c(/C=C/[N+](=O)[O-])cc2ccccc21
inactive: [1] 11.2% | [2] 46.1% | [3] 43.7% | [5] 57.7% | [7] 82.8% | [9] 30.1% | [10] 26.7%
active: [4] -56.9% | [6] -29.7% | [8] -20%

COc1ccc(Cc2nnc(Nc3nc4ccccc4s3)s2)cc1
inactive: [1] 107% | [2] 96.1% | [3] 94.2% | [4] 81.2% | [5] 103% | [6] 97.2% | [7] 96.1% | [8] 97.8% | [9] 97.7% | [10] 105%

CC(=O)N(Cc1ccccc1)c1nc2ccc(O)c(CN(C)C)c2s1
inactive: [1] 108% | [2] 89% | [3] 99.2% | [4] 77% | [5] 99.6% | [6] 96.8% | [7] 82.8% | [8] 66% | [9] 106% | [10] 112%

CN1CCN(Cc2ccc(NC(=O)c3cncc(C#Cc4cncc5ncccc45)c3)cc2C(F)(F)F)CC1
active: [1] -69.1% | [4] -10.2% | [6] 8.35% | [7] -19.7% | [8] -25.5% | [9] 3.31% | [10] 9.12%
inactive: [2] 39.2% | [3] 21.3% | [5] 22%

C=CC1(C)C(O[Si](C)(C)C(C)(C)C)CC2C3OC(=O)NC31c1cccc3c1[C@H](C(=O)N3C)C2(C)C (stereo not given in full)
inactive: [1] 66.9% | [2] 44.2% | [3] 50.2% | [4] 49.5% | [5] 71.3% | [6] 59.6% | [7] 53.3% | [8] 62.6% | [9] 47.1% | [10] 26%

O=c1[nH]cnc2c1C(c1ccc(Br)cc1)c1sc3c(F)cccc3c1O2 (stereo not given)
inactive: [1] 110% | [2] 90.9% | [3] 98.3% | [4] 76% | [5] 107% | [6] 95.1% | [7] 82.1% | [8] 104% | [10] 37%
active: [9] -50.7%

CCOC(=O)C/C(=N\Nc1cc(=O)[nH]c2ccc(Cl)cc12)C(=O)OCC
active: [9] -51.5% | [10] -0.305%
inactive: [1] 116% | [2] 105% | [3] 94.9% | [4] 83.7% | [5] 104% | [6] 99.3% | [7] 92.4% | [8] 108%
